Here are results for 8 compounds from PubChem BioAssay (NCI).

Test systems include DU-145 prostate; K-562 leukemia; MALME-3M melanoma; MDA-MB-231 breast; RXF 393 renal; SF-268 CNS; SF-295 CNS; SF-539 CNS; UACC-257 melanoma; M14 melanoma; HCT-15 colon; HT29 colon; SNB-75 CNS; SNB-19 CNS; U251 CNS; PC-3 prostate; SK-MEL-5 melanoma; UACC-62 melanoma; SK-MEL-28 melanoma.
Common to all, as to assay: NCI-60 one-dose screen, 48 h (100 = growth as untreated, 0 = no growth, -100 = all killed)
Conditions in all cases: 10 µM unless noted

About 83,000 compounds went through this panel and 20% of them were active in at least one assay; those are over-represented in the sample as a whole.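 Compound tested at a single concentration for 48 hours in 96-well plates; a percent growth value below 10 was scored as active.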 A number with no mark means an inactive call. Calls of active or inactive are those of the source.

Turning to `O=C(/C=C/c1ccc(O)c(O)c1)NC1CCOC1O` (centres undefined), the growth in the experiment on DU-145 prostate is 108%; in the experiment with K-562 leukemia it was 88.3%; with MALME-3M melanoma it was 103%; with MDA-MB-231 breast, 99.1%; in the experiment on RXF 393 renal it was 125%; with SF-268 CNS it was 99.6%. In addition, the growth in the experiment with SF-295 CNS was 101%; with SF-539 CNS, 95.7%; with UACC-257 melanoma, 102%; in the experiment with M14 melanoma it was 108%; with HCT-15 colon, 94.6%; in the experiment with HT29 colon it was 113%. Also, the growth in the experiment with SNB-75 CNS was 91.6%; in the experiment on SNB-19 CNS, 98.8%; in the experiment on U251 CNS, 95.4%; in the experiment on PC-3 prostate, 95.4%; in the experiment with SK-MEL-5 melanoma it was 103%; in the experiment on UACC-62 melanoma it was 104%. Also, the growth in the experiment with SK-MEL-28 melanoma was 107%.
Consider `NC(=S)Nc1cccc(NC(N)=S)c1`, for which the growth is 101% in the experiment with DU-145 prostate; 9.26% (active) in the experiment with K-562 leukemia; 84.3% in the experiment on MALME-3M melanoma; 89.7% with MDA-MB-231 breast; 104% in the experiment on RXF 393 renal; 90.9% with SF-268 CNS. Also, the growth is 90.2% with SF-295 CNS; 100% in the experiment on SF-539 CNS; 98.1% in the experiment with UACC-257 melanoma; 125% with M14 melanoma; 95.1% in the experiment with HCT-15 colon; 113% with HT29 colon. Moreover, the growth was 97.6% with SNB-75 CNS; 88.3% with SNB-19 CNS; 88.8% in the experiment with U251 CNS; 102% in the experiment on PC-3 prostate; 91.4% with SK-MEL-5 melanoma; 70.5% in the experiment with UACC-62 melanoma. Besides, the growth in the experiment on SK-MEL-28 melanoma was 104%.
Turning to `COc1ccc(C(=O)/C=C/c2ccc(OCc3ccccc3)c(OC)c2)cc1OC`, the growth in the experiment with DU-145 prostate is 7.25% (active); with K-562 leukemia, 10.5%; with MALME-3M melanoma, 71.5%; in the experiment on MDA-MB-231 breast, 13%; with RXF 393 renal, 24.2%; in the experiment on SF-268 CNS it was 32.6%. The growth in the experiment with SF-295 CNS was 25.8%; in the experiment on SF-539 CNS, -37.9% (active); with UACC-257 melanoma, 58.9%; in the experiment with M14 melanoma, 62.3%; in the experiment with HCT-15 colon it was 9.77% (active); in the experiment with HT29 colon it was 15.1%. The growth was -15.9% (active) in the experiment on SNB-75 CNS; 14.4% in the experiment with SNB-19 CNS; 10.1% in the experiment on U251 CNS; 37% in the experiment on PC-3 prostate; 34.9% in the experiment with SK-MEL-5 melanoma; 29% in the experiment with UACC-62 melanoma. Further, the growth in the experiment on SK-MEL-28 melanoma is 70.4%.
With `COc1cc2c(c(OC)c1OC)C(=O)CC(c1cccc(NC(=O)[C@@H](N)CC(C)C)c1)O2` (some centres undefined), the growth was 100% in the experiment with DU-145 prostate; 80.6% with K-562 leukemia; 95.5% in the experiment on MALME-3M melanoma; 99.9% in the experiment with MDA-MB-231 breast; 101% in the experiment on RXF 393 renal; 95.1% with SF-268 CNS. Further, the growth is 101% in the experiment on SF-295 CNS; 97.3% in the experiment with SF-539 CNS; 94.1% with UACC-257 melanoma; 116% with M14 melanoma; 95.3% with HCT-15 colon; 108% with HT29 colon. The growth in the experiment on SNB-75 CNS was 97.8%; with SNB-19 CNS, 91.2%; in the experiment on U251 CNS, 95.3%; in the experiment with PC-3 prostate, 97.2%; in the experiment on SK-MEL-5 melanoma it was 96.7%; in the experiment with UACC-62 melanoma, 96.8%. Also, the growth in the experiment with SK-MEL-28 melanoma was 115%.
In the case of `COc1ccc(NC(=O)Cn2c3c(sc2=O)[C@H]2[C@@H](O)[C@@H](O)[C@H](O)[C@@H]2CS3)cc1`, the growth in the experiment with DU-145 prostate is 109%; in the experiment on K-562 leukemia, 95.6%; with MALME-3M melanoma, 102%; in the experiment with MDA-MB-231 breast, 107%; with RXF 393 renal it was 114%; with SF-268 CNS, 102%. Moreover, the growth in the experiment with SF-295 CNS was 105%; in the experiment with SF-539 CNS, 101%; with UACC-257 melanoma, 102%; in the experiment with M14 melanoma, 103%; with HCT-15 colon it was 104%; in the experiment with HT29 colon it was 110%. Also, the growth was 88.5% in the experiment on SNB-75 CNS; 106% with SNB-19 CNS; 99.7% with U251 CNS; 106% with SK-MEL-5 melanoma; 99.8% in the experiment with UACC-62 melanoma; 103% with SK-MEL-28 melanoma.
Regarding `Cc1ccc(NCC(=O)Cn2cc(COc3ccc(C=Nc4cnc5ccccc5c4)cc3)nn2)cc1`, the growth with DU-145 prostate was 119%; with K-562 leukemia, 102%; in the experiment with MALME-3M melanoma it was 102%; with MDA-MB-231 breast, 107%; with RXF 393 renal, 125%; with SF-268 CNS it was 123%. Moreover, the growth in the experiment with SF-295 CNS was 107%; in the experiment on SF-539 CNS, 104%; with UACC-257 melanoma it was 105%; with M14 melanoma, 105%; with HCT-15 colon, 112%; in the experiment with HT29 colon, 116%. Moreover, the growth with SNB-75 CNS is 111%; in the experiment with SNB-19 CNS it was 97.9%; in the experiment on U251 CNS it was 101%; with PC-3 prostate it was 106%; in the experiment on SK-MEL-5 melanoma, 102%; with UACC-62 melanoma it was 97.8%. Also, the growth in the experiment on SK-MEL-28 melanoma was 112%.
Regarding `COc1ccc(-c2c(Nn3cnnn3)no[n+]2[O-])cc1`, the growth in the experiment on DU-145 prostate was 63.1%; in the experiment with K-562 leukemia, 30.2%; in the experiment on MALME-3M melanoma it was 62.2%; with MDA-MB-231 breast it was 38.8%; in the experiment with RXF 393 renal, 42.5%; in the experiment with SF-268 CNS, 66.3%. The growth in the experiment with SF-295 CNS is 51.6%; with SF-539 CNS it was 56.3%; in the experiment on UACC-257 melanoma it was 71.8%; with M14 melanoma, 59.9%; with HCT-15 colon, 31.3%; in the experiment on HT29 colon it was 39.4%. The growth was 29.6% in the experiment with SNB-75 CNS; 71% in the experiment with SNB-19 CNS; 55.4% in the experiment with U251 CNS; 59.4% in the experiment with PC-3 prostate; 75.7% in the experiment on SK-MEL-5 melanoma; 47.5% in the experiment with UACC-62 melanoma. Further, the growth with SK-MEL-28 melanoma is 85.5%.
Regarding `COc1cc(OC)c2c3nc4cc(C)c(C)cc4nc3n(CCN(C)C)c2c1`, the growth with DU-145 prostate was 60.4%; with K-562 leukemia, 1.64% (active); in the experiment with MALME-3M melanoma it was -36.1% (active); with MDA-MB-231 breast it was 38%; in the experiment on RXF 393 renal it was -18.4% (active); in the experiment on SF-268 CNS it was 86.2%. Moreover, the growth is 53.7% in the experiment with SF-295 CNS; -83.5% (active) in the experiment with SF-539 CNS; 101% with UACC-257 melanoma; 47.9% with M14 melanoma; -27.9% (active) in the experiment with HCT-15 colon; 49.9% in the experiment on HT29 colon. Further, the growth in the experiment on SNB-75 CNS is 78.3%; in the experiment with SNB-19 CNS, 70.5%; in the experiment with U251 CNS, 87.7%; in the experiment with SK-MEL-5 melanoma, 69.8%; with UACC-62 melanoma, 99.1%.
